Experimental data: PubChem BioAssay AID624325 (Sanford-Burnham Center for Chemical Genomics, 2012)
Among all 2,300 compounds or so, about 1,000 (43%) were called active.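 How the source made its calls: active means compounds inhibiting the enzyme by at least 50% at 15 µM in any one of the replicates; inactive means the rest.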 The set was probably picked from earlier hits. The list is a sample of the results.

molecular target: Fatty acid synthase (Homo sapiens) (UniProt P49327); experiment: inhibition of human FAS-TE enzyme activity – biochemical, fluorescence intensity, single concentration, confirmation (AID 624325); details: recombinant FAS-TE, OMFH fluorogenic substrate, at 15 µM, active compounds read high;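 further: 0% = enzyme with DMSO only and 100% = wells lacking enzyme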
Sequence (P49327 whole entry, looked up): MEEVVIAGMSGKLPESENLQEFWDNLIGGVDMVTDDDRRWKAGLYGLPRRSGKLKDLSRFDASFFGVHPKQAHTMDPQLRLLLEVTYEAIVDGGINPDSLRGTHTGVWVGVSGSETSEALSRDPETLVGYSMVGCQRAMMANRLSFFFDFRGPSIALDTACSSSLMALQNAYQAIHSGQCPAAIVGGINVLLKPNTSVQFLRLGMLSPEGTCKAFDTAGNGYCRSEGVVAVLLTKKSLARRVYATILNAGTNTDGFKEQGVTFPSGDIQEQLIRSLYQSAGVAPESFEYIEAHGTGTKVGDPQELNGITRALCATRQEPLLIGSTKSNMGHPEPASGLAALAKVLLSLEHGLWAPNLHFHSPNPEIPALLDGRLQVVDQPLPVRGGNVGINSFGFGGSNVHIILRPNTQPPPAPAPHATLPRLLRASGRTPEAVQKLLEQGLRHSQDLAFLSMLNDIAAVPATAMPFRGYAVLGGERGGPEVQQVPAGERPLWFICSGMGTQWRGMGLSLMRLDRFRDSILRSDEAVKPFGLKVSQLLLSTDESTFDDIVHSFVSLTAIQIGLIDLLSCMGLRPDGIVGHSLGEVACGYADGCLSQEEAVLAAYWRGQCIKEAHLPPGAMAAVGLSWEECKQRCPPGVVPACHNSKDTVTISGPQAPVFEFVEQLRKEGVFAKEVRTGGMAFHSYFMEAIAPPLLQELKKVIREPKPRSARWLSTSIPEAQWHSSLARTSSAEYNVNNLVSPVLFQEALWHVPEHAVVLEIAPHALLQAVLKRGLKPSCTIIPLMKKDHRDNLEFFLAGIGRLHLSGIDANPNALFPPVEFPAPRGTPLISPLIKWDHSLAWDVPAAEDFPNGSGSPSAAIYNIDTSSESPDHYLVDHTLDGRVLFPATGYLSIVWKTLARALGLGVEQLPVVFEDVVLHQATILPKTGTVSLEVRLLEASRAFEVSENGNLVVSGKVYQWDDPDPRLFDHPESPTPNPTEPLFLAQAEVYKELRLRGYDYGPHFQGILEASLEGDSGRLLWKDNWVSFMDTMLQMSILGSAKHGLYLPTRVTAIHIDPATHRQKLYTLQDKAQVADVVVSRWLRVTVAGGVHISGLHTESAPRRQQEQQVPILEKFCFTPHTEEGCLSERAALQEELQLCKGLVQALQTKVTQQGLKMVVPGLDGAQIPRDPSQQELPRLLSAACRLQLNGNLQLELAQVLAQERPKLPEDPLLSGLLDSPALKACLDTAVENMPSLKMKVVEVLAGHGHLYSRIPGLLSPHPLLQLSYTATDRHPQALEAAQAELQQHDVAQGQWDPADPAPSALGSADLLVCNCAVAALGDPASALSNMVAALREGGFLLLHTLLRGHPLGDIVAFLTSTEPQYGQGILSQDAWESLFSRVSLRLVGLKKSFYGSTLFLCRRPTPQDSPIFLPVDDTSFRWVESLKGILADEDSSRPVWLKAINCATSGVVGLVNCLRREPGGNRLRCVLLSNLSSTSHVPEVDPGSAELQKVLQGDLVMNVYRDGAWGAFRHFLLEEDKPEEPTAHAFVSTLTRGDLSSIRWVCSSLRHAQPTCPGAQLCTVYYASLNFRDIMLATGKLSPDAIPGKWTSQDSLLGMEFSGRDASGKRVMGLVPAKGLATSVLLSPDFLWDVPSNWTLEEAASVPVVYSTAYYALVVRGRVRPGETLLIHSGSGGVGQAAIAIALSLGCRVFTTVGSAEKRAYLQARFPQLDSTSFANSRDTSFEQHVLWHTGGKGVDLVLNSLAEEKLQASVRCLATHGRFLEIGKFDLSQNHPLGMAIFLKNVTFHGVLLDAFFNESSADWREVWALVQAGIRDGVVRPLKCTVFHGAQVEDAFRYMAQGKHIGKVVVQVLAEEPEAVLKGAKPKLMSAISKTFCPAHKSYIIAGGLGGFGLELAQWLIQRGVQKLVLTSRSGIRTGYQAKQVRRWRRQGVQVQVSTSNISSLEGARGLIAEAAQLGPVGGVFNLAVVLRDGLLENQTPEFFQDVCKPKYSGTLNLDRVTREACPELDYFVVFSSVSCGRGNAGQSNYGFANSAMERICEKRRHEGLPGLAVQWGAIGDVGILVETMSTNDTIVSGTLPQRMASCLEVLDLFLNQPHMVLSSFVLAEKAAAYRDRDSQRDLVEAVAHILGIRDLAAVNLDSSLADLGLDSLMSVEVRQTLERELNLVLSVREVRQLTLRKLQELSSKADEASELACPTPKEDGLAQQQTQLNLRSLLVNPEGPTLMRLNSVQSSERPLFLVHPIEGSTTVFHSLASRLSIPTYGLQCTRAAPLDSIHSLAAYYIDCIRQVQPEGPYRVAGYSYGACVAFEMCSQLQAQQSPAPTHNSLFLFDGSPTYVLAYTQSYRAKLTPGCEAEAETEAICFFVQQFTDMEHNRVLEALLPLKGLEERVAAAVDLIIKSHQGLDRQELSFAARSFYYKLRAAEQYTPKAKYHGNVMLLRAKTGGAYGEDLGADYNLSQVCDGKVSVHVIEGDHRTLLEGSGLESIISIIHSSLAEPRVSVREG

SMILES	inhibition
COc1ccc(-n2nnnc2C(c2cccc3ccccc23)N2CCC(n3c(=O)[nH]c4ccccc43)CC2)cc1 (stereo not drawn)	34.4% (inactive)
COc1cccc(C(c2nnnn2-c2ccc3c(c2)OCCO3)N2CCC3(CC2)C(=O)NCN3c2ccccc2)c1OC (stereo not drawn)	8.72% (inactive)
CCOC(=O)[C@]12Cc3ccccc3[C@H]1N(C1CCCCC1)C(=O)c1cc(OC)ccc12	53% (active)
